Measured values reported in article PMC11006913.
Positions count from the first letter of the chain named.

Tests used:
Assay in all cases: PBM; 200 nM protein, PBS
Settings in all cases: dsDNA, one strand shown
HOXB9 [1] = molecular target: HOXB9 (Homo sapiens, UniProt P17482 171-250, T197M)
HOXC9 [2] = molecular target: HOXC9 (Homo sapiens, UniProt P31274 178-260, K195R)
HOXC10 [3] = molecular target: HOXC10 (Homo sapiens, UniProt Q9NYD6 254-340)
ALX4 = ALX4 (Homo sapiens, UniProt Q9H161 200-286, Q225E)
HOXA2 [4] = molecular target: HOXA2 (Homo sapiens, UniProt O43364 129-215, R185T)
HOXB9 [5] = molecular target: HOXB9 (Homo sapiens, UniProt P17482 171-250)
HOXC9 [6] = molecular target: HOXC9 (Homo sapiens, UniProt P31274 178-260)
HOXD13 [7] = molecular target: HOXD13 (Homo sapiens, UniProt P35453 263-343, T313R)
HOXC9 [8] = molecular target: HOXC9 (Homo sapiens, UniProt P31274 178-260, R193K)
HOXA2 [9] = molecular target: HOXA2 (Homo sapiens, UniProt O43364 129-215, R185K)
HOXD13 [10] = molecular target: HOXD13 (Homo sapiens, UniProt P35453 263-343)
HOXC10 [11] = molecular target: HOXC10 (Homo sapiens, UniProt Q9NYD6 254-340, K271E)
HOXD13 [12] = molecular target: HOXD13 (Homo sapiens, UniProt P35453 263-343, T313A)
HOXB9 [13] = molecular target: HOXB9 (Homo sapiens, UniProt P17482 171-250, R186Q)
HOXC9 [14] = molecular target: HOXC9 (Homo sapiens, UniProt P31274 178-260, R222W)
HOXA2 [15] = molecular target: HOXA2 (Homo sapiens, UniProt O43364 129-215, Y150S)
HOXA2 [16] = molecular target: HOXA2 (Homo sapiens, UniProt O43364 129-215)
VENTX [17] = molecular target: T1, VENTX (Homo sapiens, UniProt O95231 78-163, R121Q)
T1 sequence: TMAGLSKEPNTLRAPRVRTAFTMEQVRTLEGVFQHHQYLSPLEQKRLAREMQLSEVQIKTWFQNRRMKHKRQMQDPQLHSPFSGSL

NKX2-6 = molecular target: T2, NKX2-6 (Homo sapiens, UniProt A6NCS4 118-204)
T2 sequence: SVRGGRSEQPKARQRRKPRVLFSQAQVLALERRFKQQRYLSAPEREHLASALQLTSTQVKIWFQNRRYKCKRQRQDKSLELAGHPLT

PAX4 [18] = molecular target: T3, PAX4 (Homo sapiens, UniProt O43316 9-242, R200K)
T3 sequence: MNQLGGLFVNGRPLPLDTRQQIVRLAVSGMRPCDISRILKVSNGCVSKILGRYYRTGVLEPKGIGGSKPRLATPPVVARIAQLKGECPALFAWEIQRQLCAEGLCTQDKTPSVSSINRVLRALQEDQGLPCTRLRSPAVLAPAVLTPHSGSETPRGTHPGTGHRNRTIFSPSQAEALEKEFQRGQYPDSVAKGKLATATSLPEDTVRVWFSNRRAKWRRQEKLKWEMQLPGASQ

VENTX [19] = molecular target: T4, VENTX (Homo sapiens, UniProt O95231 78-163, Y115F)
T4 sequence: T1 sequence with Y38F, Q44R

PAX4 [20] = molecular target: T5, PAX4 (Homo sapiens, UniProt O43316 9-242)
T5 sequence: T3 sequence with K192R

PAX4 [21] = molecular target: T6, PAX4 (Homo sapiens, UniProt O43316 9-242, R200Q)
T6 sequence: T3 sequence with K192Q

PAX4 [22] = molecular target: T7, PAX4 (Homo sapiens, UniProt O43316 9-242, F177V)
T7 sequence: T3 sequence with F169V, K192R

PAX4 [23] = molecular target: T8, PAX4 (Homo sapiens, UniProt O43316 9-242, F177Y)
T8 sequence: T3 sequence with F169Y, K192R

PAX4 [24] = molecular target: T9, PAX4 (Homo sapiens, UniProt O43316 9-242, R227W)
T9 sequence: T3 sequence with K192R, R219W

CRX = CRX (Homo sapiens, UniProt O43186 26-111, R41L)
HOXA7 [25] = molecular target: HOXA7 (Homo sapiens, UniProt P31268 116-202)
HOXB6 [26] = molecular target: HOXB6 (Homo sapiens, UniProt P17509 132-218, K202E)
HOXA7 [27] = molecular target: HOXA7 (Homo sapiens, UniProt P31268 116-202, W177C)
HOXB6 [28] = molecular target: HOXB6 (Homo sapiens, UniProt P17509 132-218)
ALX3 [29] = molecular target: ALX3 (Homo sapiens, UniProt O95076 139-225, N203Q)
ALX3 [30] = molecular target: ALX3 (Homo sapiens, UniProt O95076 139-225)
VAX1 [31] = molecular target: VAX1 (Homo sapiens, UniProt Q5SQQ9 86-172)
VAX1 [32] = molecular target: VAX1 (Homo sapiens, UniProt Q5SQQ9 86-172, T142I)
ALX3 [33] = molecular target: ALX3 (Homo sapiens, UniProt O95076 139-225, N203S)
VAX1 [34] = molecular target: VAX1 (Homo sapiens, UniProt Q5SQQ9 86-172, K157R)
Chain of VAX1 (Homo sapiens, UniProt Q5SQQ9 86-172, K157R) (Q5SQQ9 86-172 K157R): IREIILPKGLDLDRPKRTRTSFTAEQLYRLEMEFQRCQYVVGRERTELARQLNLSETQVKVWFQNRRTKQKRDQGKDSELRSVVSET

Chain of HOXC9 (Homo sapiens, UniProt P31274 178-260, R222W) (P31274 178-260 R222W): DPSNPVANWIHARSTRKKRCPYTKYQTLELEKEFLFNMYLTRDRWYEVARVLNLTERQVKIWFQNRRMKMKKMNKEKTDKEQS
Chain of HOXA7 (Homo sapiens, UniProt P31268 116-202) (P31268 116-202): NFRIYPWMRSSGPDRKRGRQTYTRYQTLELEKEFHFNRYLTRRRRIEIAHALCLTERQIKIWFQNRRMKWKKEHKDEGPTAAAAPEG
Chain of HOXC9 (Homo sapiens, UniProt P31274 178-260) (P31274 178-260): as the sequence (P31274 178-260 R222W) above, with W45R counted along it
Chain of HOXC10 (Homo sapiens, UniProt Q9NYD6 254-340, K271E) (Q9NYD6 254-340 K271E): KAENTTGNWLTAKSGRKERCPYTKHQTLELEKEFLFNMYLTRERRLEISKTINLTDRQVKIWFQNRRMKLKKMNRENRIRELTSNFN
Chain of HOXC9 (Homo sapiens, UniProt P31274 178-260, K195R) (P31274 178-260 K195R): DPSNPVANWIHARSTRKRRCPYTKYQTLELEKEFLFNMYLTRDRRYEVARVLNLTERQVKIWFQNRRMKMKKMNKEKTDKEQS
Chain of HOXB9 (Homo sapiens, UniProt P17482 171-250) (P17482 171-250): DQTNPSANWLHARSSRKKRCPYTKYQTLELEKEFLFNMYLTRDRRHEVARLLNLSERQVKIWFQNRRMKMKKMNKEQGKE
Chain of HOXB9 (Homo sapiens, UniProt P17482 171-250, T197M) (P17482 171-250 T197M): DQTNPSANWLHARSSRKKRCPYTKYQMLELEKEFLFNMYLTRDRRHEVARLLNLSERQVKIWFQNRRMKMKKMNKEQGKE
Chain of HOXB9 (Homo sapiens, UniProt P17482 171-250, R186Q) (P17482 171-250 R186Q): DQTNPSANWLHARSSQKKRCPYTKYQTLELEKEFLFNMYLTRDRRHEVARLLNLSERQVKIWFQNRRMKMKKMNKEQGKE
Chain of HOXC9 (Homo sapiens, UniProt P31274 178-260, R193K) (P31274 178-260 R193K): as the sequence (P31274 178-260 R222W) above, with R16K, W45R counted along it
Chain of HOXA7 (Homo sapiens, UniProt P31268 116-202, W177C) (P31268 116-202 W177C): as the sequence (P31268 116-202) above, with W62C counted along it
Chain of ALX4 (Q9H161 200-286 Q225E): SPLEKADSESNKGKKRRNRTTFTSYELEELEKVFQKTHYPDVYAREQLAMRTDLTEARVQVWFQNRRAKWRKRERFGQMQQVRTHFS
Chain of HOXC10 (Homo sapiens, UniProt Q9NYD6 254-340) (Q9NYD6 254-340): as the sequence (Q9NYD6 254-340 K271E) above, with E18K counted along it
Chain of HOXD13 (Homo sapiens, UniProt P35453 263-343, T313A) (P35453 263-343 T313A): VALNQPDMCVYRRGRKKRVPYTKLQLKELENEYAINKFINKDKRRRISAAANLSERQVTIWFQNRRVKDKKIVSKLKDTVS
Chain of HOXB6 (Homo sapiens, UniProt P17509 132-218) (P17509 132-218): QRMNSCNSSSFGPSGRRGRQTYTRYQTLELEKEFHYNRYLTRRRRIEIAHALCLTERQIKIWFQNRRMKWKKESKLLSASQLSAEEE
Chain of HOXD13 (Homo sapiens, UniProt P35453 263-343) (P35453 263-343): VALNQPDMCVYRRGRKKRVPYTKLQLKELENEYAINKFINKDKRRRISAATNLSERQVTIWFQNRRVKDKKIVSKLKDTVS
Chain of HOXD13 (Homo sapiens, UniProt P35453 263-343, T313R) (P35453 263-343 T313R): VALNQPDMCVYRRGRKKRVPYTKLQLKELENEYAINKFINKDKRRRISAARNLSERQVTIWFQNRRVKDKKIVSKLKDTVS
Chain of CRX (O43186 26-111 R41L): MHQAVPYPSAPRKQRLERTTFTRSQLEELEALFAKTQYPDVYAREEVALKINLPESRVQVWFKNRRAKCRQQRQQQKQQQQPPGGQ
Chain of HOXB6 (Homo sapiens, UniProt P17509 132-218, K202E) (P17509 132-218 K202E): as the sequence (P17509 132-218) above, with K71E counted along it
Chain of ALX3 (Homo sapiens, UniProt O95076 139-225, N203Q) (O95076 139-225 N203Q): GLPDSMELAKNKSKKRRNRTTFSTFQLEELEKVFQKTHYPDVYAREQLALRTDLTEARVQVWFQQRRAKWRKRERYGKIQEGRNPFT
Chain of VAX1 (Homo sapiens, UniProt Q5SQQ9 86-172, T142I) (Q5SQQ9 86-172 T142I): as the sequence (Q5SQQ9 86-172 K157R) above, with T57I, R72K counted along it
Chain of HOXA2 (Homo sapiens, UniProt O43364 129-215, R185T) (O43364 129-215 R185T): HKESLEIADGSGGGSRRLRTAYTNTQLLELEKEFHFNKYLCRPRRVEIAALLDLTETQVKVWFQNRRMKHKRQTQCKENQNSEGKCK
Chain of VAX1 (Homo sapiens, UniProt Q5SQQ9 86-172) (Q5SQQ9 86-172): as the sequence (Q5SQQ9 86-172 K157R) above, with R72K counted along it
Chain of HOXA2 (Homo sapiens, UniProt O43364 129-215, Y150S) (O43364 129-215 Y150S): as the sequence (O43364 129-215 R185T) above, with Y22S, T57R counted along it
Chain of HOXA2 (Homo sapiens, UniProt O43364 129-215) (O43364 129-215): as the sequence (O43364 129-215 R185T) above, with T57R counted along it
Chain of ALX3 (Homo sapiens, UniProt O95076 139-225) (O95076 139-225): as the sequence (O95076 139-225 N203Q) above, with Q65N counted along it
Chain of ALX3 (Homo sapiens, UniProt O95076 139-225, N203S) (O95076 139-225 N203S): as the sequence (O95076 139-225 N203Q) above, with Q65S counted along it
Chain of HOXA2 (Homo sapiens, UniProt O43364 129-215, R185K) (O43364 129-215 R185K): as the sequence (O43364 129-215 R185T) above, with T57K counted along it

## CAATAAAC
HOXB9 [1]
  binding signal: 9.69 upbm affinity estimate (log intensity, higher = more binding, comparable within an allelic series)
HOXC9 [2]
  binding signal: 12.5 upbm affinity estimate (log intensity, higher = more binding, comparable within an allelic series)
HOXC10 [3]
  binding signal: 12.2 upbm affinity estimate (log intensity, higher = more binding, comparable within an allelic series)
ALX4
  binding signal: 10.6 upbm affinity estimate (log intensity, higher = more binding, comparable within an allelic series)
HOXA2 [4]
  binding signal: 9.38 upbm affinity estimate (log intensity, higher = more binding, comparable within an allelic series)
HOXB9 [5]
  binding signal: 11.8 upbm affinity estimate (log intensity, higher = more binding, comparable within an allelic series)
HOXC9 [6]
  binding signal: 12.7 upbm affinity estimate (log intensity, higher = more binding, comparable within an allelic series)
HOXD13 [7]
  binding signal: 10.9 upbm affinity estimate (log intensity, higher = more binding, comparable within an allelic series)
HOXC9 [8]
  binding signal: 12.5 upbm affinity estimate (log intensity, higher = more binding, comparable within an allelic series)
HOXA2 [9]
  binding signal: 11.7 upbm affinity estimate (log intensity, higher = more binding, comparable within an allelic series)
HOXD13 [10]
  binding signal: 12.2 upbm affinity estimate (log intensity, higher = more binding, comparable within an allelic series)
HOXC10 [11]
  binding signal: 11.4 upbm affinity estimate (log intensity, higher = more binding, comparable within an allelic series)
HOXD13 [12]
  binding signal: 11.9 upbm affinity estimate (log intensity, higher = more binding, comparable within an allelic series)
HOXB9 [13]
  binding signal: 11.5 upbm affinity estimate (log intensity, higher = more binding, comparable within an allelic series)
HOXC9 [14]
  binding signal: 11.1 upbm affinity estimate (log intensity, higher = more binding, comparable within an allelic series)
HOXA2 [15]
  binding signal: 10.7 upbm affinity estimate (log intensity, higher = more binding, comparable within an allelic series)
HOXA2 [16]
  binding signal: 9.11 upbm affinity estimate (log intensity, higher = more binding, comparable within an allelic series)

## ACGATTAT
VENTX [17]
  binding signal: 10.5 upbm affinity estimate (log intensity, higher = more binding, comparable within an allelic series)
NKX2-6
  binding signal: 10.7 upbm affinity estimate (log intensity, higher = more binding, comparable within an allelic series)

## CGCATTAA
VENTX [17]
  binding signal: 10.5 upbm affinity estimate (log intensity, higher = more binding, comparable within an allelic series)
PAX4 [18]
  binding signal: 11.7 upbm affinity estimate (log intensity, higher = more binding, comparable within an allelic series)
VENTX [19]
  binding signal: 10.6 upbm affinity estimate (log intensity, higher = more binding, comparable within an allelic series)
PAX4 [20]
  binding signal: 12.1 upbm affinity estimate (log intensity, higher = more binding, comparable within an allelic series)
PAX4 [21]
  binding signal: 11.6 upbm affinity estimate (log intensity, higher = more binding, comparable within an allelic series)
PAX4 [22]
  binding signal: 10.4 upbm affinity estimate (log intensity, higher = more binding, comparable within an allelic series)
PAX4 [23]
  binding signal: 11 upbm affinity estimate (log intensity, higher = more binding, comparable within an allelic series)
PAX4 [24]
  binding signal: 10.9 upbm affinity estimate (log intensity, higher = more binding, comparable within an allelic series)
CRX
  binding signal: 10.9 upbm affinity estimate (log intensity, higher = more binding, comparable within an allelic series)

## TAATGCGA
VENTX [17]
  binding signal: 10.2 upbm affinity estimate (log intensity, higher = more binding, comparable within an allelic series)
PAX4 [18]
  binding signal: 11.7 upbm affinity estimate (log intensity, higher = more binding, comparable within an allelic series)
PAX4 [20]
  binding signal: 12.1 upbm affinity estimate (log intensity, higher = more binding, comparable within an allelic series)
PAX4 [21]
  binding signal: 11.4 upbm affinity estimate (log intensity, higher = more binding, comparable within an allelic series)
PAX4 [22]
  binding signal: 10.4 upbm affinity estimate (log intensity, higher = more binding, comparable within an allelic series)
PAX4 [23]
  binding signal: 10.9 upbm affinity estimate (log intensity, higher = more binding, comparable within an allelic series)
PAX4 [24]
  binding signal: 10.9 upbm affinity estimate (log intensity, higher = more binding, comparable within an allelic series)
CRX
  binding signal: 10.6 upbm affinity estimate (log intensity, higher = more binding, comparable within an allelic series)

## GCAATAAA
HOXB9 [1]
  binding signal: 10 upbm affinity estimate (log intensity, higher = more binding, comparable within an allelic series)
HOXC9 [2]
  binding signal: 13.2 upbm affinity estimate (log intensity, higher = more binding, comparable within an allelic series)
HOXA7 [25]
  binding signal: 11.2 upbm affinity estimate (log intensity, higher = more binding, comparable within an allelic series)
HOXC10 [3]
  binding signal: 12.8 upbm affinity estimate (log intensity, higher = more binding, comparable within an allelic series)
HOXB6 [26]
  binding signal: 9.94 upbm affinity estimate (log intensity, higher = more binding, comparable within an allelic series)
ALX4
  binding signal: 10.5 upbm affinity estimate (log intensity, higher = more binding, comparable within an allelic series)
HOXB9 [5]
  binding signal: 12.6 upbm affinity estimate (log intensity, higher = more binding, comparable within an allelic series)
HOXC9 [6]
  binding signal: 13.3 upbm affinity estimate (log intensity, higher = more binding, comparable within an allelic series)
HOXD13 [7]
  binding signal: 11 upbm affinity estimate (log intensity, higher = more binding, comparable within an allelic series)
HOXC9 [8]
  binding signal: 13.1 upbm affinity estimate (log intensity, higher = more binding, comparable within an allelic series)
HOXD13 [10]
  binding signal: 12.3 upbm affinity estimate (log intensity, higher = more binding, comparable within an allelic series)
HOXC10 [11]
  binding signal: 12.3 upbm affinity estimate (log intensity, higher = more binding, comparable within an allelic series)
HOXD13 [12]
  binding signal: 12.1 upbm affinity estimate (log intensity, higher = more binding, comparable within an allelic series)
HOXB9 [13]
  binding signal: 12.3 upbm affinity estimate (log intensity, higher = more binding, comparable within an allelic series)
HOXC9 [14]
  binding signal: 11.4 upbm affinity estimate (log intensity, higher = more binding, comparable within an allelic series)
HOXA7 [27]
  binding signal: 8.8 upbm affinity estimate (log intensity, higher = more binding, comparable within an allelic series)
HOXB6 [28]
  binding signal: 11.7 upbm affinity estimate (log intensity, higher = more binding, comparable within an allelic series)

## AACCGATT
VENTX [17]
  binding signal: 10.1 upbm affinity estimate (log intensity, higher = more binding, comparable within an allelic series)
VENTX [19]
  binding signal: 10.3 upbm affinity estimate (log intensity, higher = more binding, comparable within an allelic series)

## CGATTACG
VENTX [17]
  binding signal: 10.5 upbm affinity estimate (log intensity, higher = more binding, comparable within an allelic series)
HOXA7 [25]
  binding signal: 9.64 upbm affinity estimate (log intensity, higher = more binding, comparable within an allelic series)
HOXA7 [27]
  binding signal: 8.74 upbm affinity estimate (log intensity, higher = more binding, comparable within an allelic series)

## GACATTAA
HOXB9 [1]
  binding signal: 10 upbm affinity estimate (log intensity, higher = more binding, comparable within an allelic series)
HOXC9 [2]
  binding signal: 12.6 upbm affinity estimate (log intensity, higher = more binding, comparable within an allelic series)
HOXA7 [25]
  binding signal: 11.2 upbm affinity estimate (log intensity, higher = more binding, comparable within an allelic series)
HOXB6 [26]
  binding signal: 10 upbm affinity estimate (log intensity, higher = more binding, comparable within an allelic series)
HOXB9 [5]
  binding signal: 11.8 upbm affinity estimate (log intensity, higher = more binding, comparable within an allelic series)
HOXC9 [6]
  binding signal: 12.6 upbm affinity estimate (log intensity, higher = more binding, comparable within an allelic series)
HOXC9 [8]
  binding signal: 12.5 upbm affinity estimate (log intensity, higher = more binding, comparable within an allelic series)
HOXC10 [11]
  binding signal: 11.9 upbm affinity estimate (log intensity, higher = more binding, comparable within an allelic series)
HOXB9 [13]
  binding signal: 11.6 upbm affinity estimate (log intensity, higher = more binding, comparable within an allelic series)
HOXC9 [14]
  binding signal: 10.9 upbm affinity estimate (log intensity, higher = more binding, comparable within an allelic series)
HOXA7 [27]
  binding signal: 8.93 upbm affinity estimate (log intensity, higher = more binding, comparable within an allelic series)
HOXB6 [28]
  binding signal: 11.7 upbm affinity estimate (log intensity, higher = more binding, comparable within an allelic series)

## ACCGTTTA
VENTX [17]
  binding signal: 10.1 upbm affinity estimate (log intensity, higher = more binding, comparable within an allelic series)
VENTX [19]
  binding signal: 10.1 upbm affinity estimate (log intensity, higher = more binding, comparable within an allelic series)
PAX4 [20]
  binding signal: 10.4 upbm affinity estimate (log intensity, higher = more binding, comparable within an allelic series)

## CACATTAG
VENTX [17]
  binding signal: 11 upbm affinity estimate (log intensity, higher = more binding, comparable within an allelic series)
ALX3 [29]
  binding signal: 8.26 upbm affinity estimate (log intensity, higher = more binding, comparable within an allelic series)
ALX3 [30]
  binding signal: 10.6 upbm affinity estimate (log intensity, higher = more binding, comparable within an allelic series)
VAX1 [31]
  binding signal: 11.3 upbm affinity estimate (log intensity, higher = more binding, comparable within an allelic series)
VAX1 [32]
  binding signal: 10.8 upbm affinity estimate (log intensity, higher = more binding, comparable within an allelic series)
ALX3 [33]
  binding signal: 8.21 upbm affinity estimate (log intensity, higher = more binding, comparable within an allelic series)
VAX1 [34]
  binding signal: 11 upbm affinity estimate (log intensity, higher = more binding, comparable within an allelic series)
